The supplement of paper PMC4723716
Whole data set: some 3,600 compounds, median “viability index relative to DMSO control” near 0.81, cut for the lowest 2% near 0.13. This is one part of a sample in which the lowest values are shown more often than they occur.

The compounds below were run on Plasmodium falciparum NF54 stage V gametocytes (assay: viability index relative to DMSO control (fraction); higher = less gametocyte killing). Conditions: 1.25 µM, incubation time: 72 h.
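Further: Saponin-lysis sexual stage assay in serum-free medium: MitoTracker Red CMXRos staining plus saponin, high-content imaging, particle count per well divided by plate mean of DMSO wells.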

Compound	viability index
COC(=O)c1ccc(C=NNc2cc(C)nc3ccc(OC)cc23)cc1	0.0573
CC1(C)C2CCC(C2)C1(C)NC(=S)NN=Cc1ccccn1 (stereo not given)	0.0373
Fc1ccc(CSc2nc3cccnc3[nH]2)cc1	1.24
COc1ccccc1NC1=CC(=NS(=O)(=O)c2ccc(F)cc2)c2ccccc2C1=O	0.189
O=C(Nc1ccc(-c2nc3ccccc3[nH]2)cc1)c1cccc(C(=O)Nc2ccc(-c3nc4ccccc4[nH]3)cc2)n1	0.0331
C=CC[n+]1cccc2c3ccccc3ccc21	0.706
O=[N+]([O-])c1ccc(S(=O)(=O)N2CCN(C(=S)NCc3ccccc3)CC2)cc1	0.163
Cc1ccnc(Nc2nc(-c3c(C)nc4sccn34)cs2)c1	0.822
COc1cc(C=C(C#N)c2nc3ccccc3[nH]2)ccc1OCc1ccccc1Cl	0.678
CC1=C(C(=O)OC2CCCCC2)C(c2ccc(F)c(F)c2)C2=C(CCCC2=O)N1 (stereo not given)	0.855
O=C(Nc1ccc(-c2nc3ccc(NC(=O)c4ccc(Br)o4)cc3[nH]2)cc1)c1ccc(Br)o1	1.1
COc1cccc2c1OCC(CN1CCC(C(=O)Nc3ccc(-n4cccn4)cc3)CC1)=C2	1.03
COc1ccccc1NC(=O)C(=O)NCCc1ccc(OC)c(OC)c1	0.413
COc1ccc(C(OCCS(=O)(=O)CCO)(c2ccccc2)c2ccc(OC)cc2)cc1	0.0248
Cc1cc(N2CCN(C)CC2)nc2ccc(NC(=O)c3ccc(Br)o3)cc12	0.924
CC1CC(N(C(=O)c2ccc(Cl)cc2Cl)c2ccccc2)c2ccccc2N1C(=O)c1ccc(Cl)cc1 (stereo not given)	0.723
CC(=O)N(C1=C(N(C)C)C(=O)c2ccccc2C1=O)c1cccc(Cl)c1	0
CC(=O)N(C1=C(N2CCCC2)C(=O)c2ccccc2C1=O)c1ccc(I)cc1	0.879
CC(=O)Nc1nc(C)c(-c2csc(Nc3ccc(C)cc3)n2)s1	0.351
CCCCOc1ccc(N(C(C)=O)C2=C(N3CCCCC3)C(=O)c3ccccc3C2=O)cc1	0.301
CCn1c(C=CN(C)c2ccccc2)[n+](CC)c2cc(Cl)ccc21	1
CN(C)CCNc1c2c(nc3ccccc13)CCC2	0.953
CC(=O)NC1=NN(C(C)=O)C(c2ccc(Br)cc2)S1 (stereo not given)	0.944
N=c1n(CCN2CCCCC2)c2ccccc2n1CC(O)COc1ccc(Cl)cc1 (stereo not given)	0.746
Cc1cc(N2CCC(C)CC2)nc(-n2nc(C)cc2C)n1	0
COc1ccc(C2c3[nH]c4ccccc4c3C[C@H]3C(=O)N(CCC(C)C)CC(=O)N23)cc1 (stereo not given in full)	0.803
COc1cc2nc(N3CCN(c4nc(N)c5cc(OC)c(OC)cc5n4)CC3)nc(N)c2cc1OC	0.0192
CCC(=O)NCc1nnc(SCc2cccc(C(F)(F)F)c2)n1-c1cccc(OC)c1	0.865

Compound	viability index
N#Cc1c(-c2ccccc2)cc(N2CCN(C3CCCCC3)CC2)n2c1nc1ccccc12	0.822
Cc1cc(Nc2cccc([N+](=O)[O-])c2)nc2cc(O)ccc12	0.819
CC(=O)N(C1=C(N(C)C)C(=O)c2ccccc2C1=O)c1ccc(F)cc1	0.0453
C[n+]1ccccc1C=Cc1cc(Br)ccc1O	0.819
O=C1C(Sc2nc[nH]n2)=CC(=NS(=O)(=O)c2cccs2)c2ccccc21	0.707
Cc1cc(N2CCCCC2)nc2ccc(NC(=O)c3cccc([N+](=O)[O-])c3)cc12	0.787
COc1cc(C(c2c(C)n(C)n(-c3ccccc3)c2=O)c2c(C)n(C)n(-c3ccccc3)c2=O)cc(Cl)c1OCc1ccccc1	0.699
CC[n+]1c(SC)ccc2cc(OC)ccc21	0.681
OC(COc1ccc(OCC(O)CN2CCN(C3c4ccccc4-c4ccccc43)CC2)cc1)CN1CCN(C2c3ccccc3-c3ccccc32)CC1 (stereo not given)	0.754
CC(NC(=O)C(=O)N1CCCCC1)C(c1cccs1)N1CCOCC1 (stereo not given)	0.787
O=C(O)c1ccc(S(=O)(=O)c2ccc3c(c2)C(=O)N(c2ccc(Sc4ccc([N+](=O)[O-])cc4)cc2)C3=O)cc1	0.887
Cc1cc(N2CCC(C)CC2)nc2ccc(NC(=O)c3ccc([N+](=O)[O-])o3)cc12	0.12
CN(C)c1ccc(C=C2SC(=Nc3ccc(O)cc3)NC2=O)cc1	0.727
COc1ccc(C=NNc2cc(C)nc3ccccc23)cc1	0.946
O=C(CN(CCN1CCOCC1)S(=O)(=O)c1ccccn1)N1CCN(C(c2ccccc2)c2ccccc2)CC1	0.637
Cc1nc2c(C)cccc2c(O)c1CC=C(Cl)Cl	0.759
COc1cnc(-c2ccccn2)nc1N1CCCC1	0.0429
CCN(CC)c1ccc(C=NNC(=O)c2ccc(Nc3nc(-c4ccccc4)cs3)cc2)c(O)c1	0.675
NC1=NC(c2ccccc2)N(c2ccccc2)C(N)=N1 (stereo not given)	1.12
Cc1cc(C)cc(NC2=C(N)C(=O)c3ccccc3C2=O)c1	0.707
O=c1c(=Cc2ccc(-c3ccc([N+](=O)[O-])cc3Cl)o2)sc2nc3ccccc3n12	0.699
CC(=O)N(C1=C(N2CCCCC2)C(=O)c2ccccc2C1=O)c1ccc(F)c(F)c1	0.837
Cc1ccccc1N1C(=O)C2C3c4ccccc4C(C(=O)O)(c4ccccc43)C2C1=O (stereo not given)	0.616
Cc1c2ccccc2cc(Cc2ccccc2)[n+]1C	0.76
CC1CCN(c2nncc3ccccc23)CC1	0.777
CCCCCOC(=O)C1=C(C)NC2=C(C(=O)CC(C)(C)C2)C1c1ccncc1 (stereo not given)	0.891
COc1cccc(OC)c1C(=O)Nc1cc(C(F)(F)F)ccc1Cl	0.971
